Source: PubChem (Sanford-Burnham Center for Chemical Genomics)
Only a selection was taken, and hits are over-represented in it overall.
Artemis endo inh: blocks endonuclease activity of human Artemis; AID 686954; actives 0.78% (n = 30,000); inhibition, % at 10 µM; recombinant Artemis, quenched FAM hairpin cleavage fluorescence; Q96SD1;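 active means at 10 µM dose, at least 30% inhibition, measured as corrected fluorescence normalized to stimulator and neutral control wells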
Numbers stand for hits; n = inactive.

SMILES | Artemis endo inh
Cc1nn(CC(=O)Nc2nnc(CC(=O)N3CCCC3)s2)c(=O)c2ccccc12 | n
O=c1cc(-c2ccccc2)nc2nc(-c3ccccc3)[nH]n12 | n
CCCCOc1ccc(NC(=O)CN2CCN(C(=O)OCC)CC2)cc1 | n
Clc1ccc(-c2cn3cccnc3n2)cc1 | n
Cc1ccc(N=Nc2c(=O)[nH]n3c(=O)cc(C)[nH]c23)cc1 | n
CC(=O)OC(C(=O)NCc1ccc(F)cc1)c1ccccn1 (stereo unspecified) | n
C=CCn1c(SC/C=C/c2ccccc2)nnc1-c1sc(N)nc1C | n
COC(=O)c1nn(-c2ccccc2)c(Sc2ccc(OC)cc2)c1/C=N/O | n
CCOC(=O)N1CCN(Cc2nc(N)nc(Nc3ccc(Oc4ccccc4)cc3)n2)CC1 | 39.2
O=C(Nc1cccnc1)C1(F)C(F)(F)C(F)(F)C(F)(F)C(F)(F)C1(F)F | n
Oc1ccc2ccccc2c1/C=N/c1nc2c(s1)CCCC2 | 63
N#Cc1ccsc1NC(=O)CSc1ncnc2ccccc12 | n
CCOC(=O)CSc1nnc(SCCN2C(=O)c3ccccc3C2=O)s1 | n
Cc1[nH]n(-c2cccc(Cl)c2)c(=O)c1C=NC12CN3CN(CN(C3)C1)C2 | n
Cc1ccc(-c2cc(C(=O)NCc3ccco3)c3ccccc3n2)o1 | n
CSC1=N/C(=C\c2ccc(C)cc2)C(=O)S1 | n
N#Cc1sc2nc3c(c(-c4ccco4)c2c1N)CCCC3 | n
CCOC(=O)C1CCCN(C(=O)Cc2ccc(Cl)cc2)C1 (stereo unspecified) | n
COc1ccc(COC(=O)NNC(=O)c2ccccc2Cl)cc1 | n
CC12CCC(C(=O)NCc3ccc4c(c3)OCO4)(C(=O)C1=O)C2(C)C (stereo unspecified) | n
Cc1cccc(C(=O)Nc2ccccc2SCC2CSc3nc4ccccc4c(=O)n32)c1 (stereo unspecified) | n
Cc1cccc(NC(=O)CC2SC(=O)N(c3ccccc3)C2=O)c1 (stereo unspecified) | n
COc1ccc(C(=O)NCCCn2ccnc2)cc1 | n
O=C1CC(c2ccco2)Cc2nc(Nc3nc(-c4ccccc4)c4ccccc4n3)ncc21 (stereo unspecified) | 34.2
CC(=O)N(C)/C=C1\Sc2ccccc2C1=O | n
SMILES | Artemis endo inh
COc1ccc(S(=O)(=O)Nc2ccc(F)c(Cl)c2)cc1OC | n
Cc1ccc(C(=O)Nc2nc3nc(-c4ccccc4)cc(=O)n3[nH]2)cc1 | n
COC(=O)c1sccc1NC(=O)c1cc(-c2ccc(C)cc2C)nc2ccccc12 | n
Cc1nc2c(c(=O)n1CCC1=CCCCC1)c1nc3ccccc3nc1n2/N=C/c1ccco1 | 41
O=C1c2ccccc2C(=O)c2c1ccc(C(=O)N1CCCCC1)c2NCCO | n
O=C1c2ccccc2C(=O)c2c1cccc2N1CCOCC1 | n
COc1cccc(-c2cc(C(F)(F)F)n3nc(N)nc3n2)c1 | n
COCCN1C(=O)c2ccccc2C(C(=O)NCCCN2CCCC2=O)C1c1c[nH]c2ccccc12 (stereo unspecified) | n
Cc1nc(=O)c(-c2ccccc2)c(C)n1-c1ccccc1O | n
COc1ccc(C(=O)Nc2ccc(N3CCCC3)cc2)cc1 | 62
COC(=O)c1ccccc1NC(=O)C1CCN(C(=O)c2ccc(OC)cc2)CC1 | n
Fc1ccc(-c2cc(C(F)(F)F)nc(NCC3CCCO3)n2)cc1 (stereo unspecified) | n
Cc1noc(C)c1CSc1nc2ccccc2nc1NS(=O)(=O)c1ccc(Cl)cc1 | 33.1
O=S(=O)(CCc1nc2ccccc2s1)c1ccc2ccccc2c1 | n
O=C1CCSc2ccc(Cl)cc2N1Cc1ccc(Cl)cc1 | n
CCCOc1ccc(/C=N/NC(=O)c2ccc(Cn3cc([N+](=O)[O-])cn3)o2)cc1 | n
CCS(=O)(=O)NCCc1cc2ccc(C)cc2[nH]c1=O | n
Cc1ccc(O)c(N=CC2=C(O)c3ccccc3C2=O)c1 | 38
O=C(NCCCNC(=O)c1ccco1)c1ccco1 | n
CSc1nc2nc(-c3ccccc3)cc(=O)n2[nH]1 | n
O=C(NCCCN1CCOCC1)C(Sc1ccccc1)c1ccccc1 (stereo unspecified) | n
Cc1ccc(N=Nc2c(N)[nH]n3c(=O)cc(-c4ccccc4)nc23)cc1 | 47.7
N#Cc1c(NC(=O)CSc2ncnc3sccc23)oc(-c2ccco2)c1-c1ccco1 | 31.3
CN(C)/N=C/c1c(O)ccc2ccccc12 | n
CC(=O)N(c1cccc(C)c1)C1SC(=O)N(c2ccccc2)C1=O (stereo unspecified) | 36.8
SMILES | Artemis endo inh
OC1CCN(c2c3c(nc4cc(-c5ccc(Cl)cc5)nn24)CCC3)CC1 | n
Cc1ccc(Nc2nc(N)nc(CN3CCN(Cc4ccc5c(c4)OCO5)CC3)n2)cc1 | n
Cc1ccc(S(=O)(=O)N(CC(=O)N/N=C/c2cccc(C)c2)c2cccc3cccnc23)cc1 | n
N#Cc1c(-c2ccc(Cl)cc2)ccn2nc(C3CCCCC3)nc12 | n
COc1cccc(/C=N/n2c(C)nc3ccccc3c2=O)c1O | n
COc1cc(C)c(Br)cc1S(=O)(=O)N1CCCC1 | n
